Experimental data: the supplement of paper PMC6555819

Columns and labels:
Assay in all cases: PBM binding z-score (relative to random genomic background probes); higher = stronger binding; sequences stand for … in GC…GCGATTGACAGCGTAGAATGAAGG
[1] = system: FXR:RXRa (NR concentration 270 nM, RXRa partner concentration 90 nM)
Summary of the method: (§1)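 Custom Agilent 4×180K protein-binding microarrays carried double-stranded probes, each with a 34-nt variable region. These regions held direct-repeat seeds, single-nucleotide variants, half-site ablations and random human genomic background sequences. Ligand-free nuclear receptor dimers were incubated on the arrays for 1 h, antibodies against each partner (one per run) detected binding, and scanned fluorescence was regression-normalized. Binding z-scores take the random background probes as reference.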

[2] = system: LXRa:RXRa (NR concentration 270 nM, RXRa partner concentration 90 nM)
Summary of the method: as §1

[3] = system: LXRa homodimer (NR concentration 270 nM)
Summary of the method: as §1

[4] = system: LXRb:RXRa (NR concentration 270 nM, RXRa partner concentration 90 nM)
Summary of the method: as §1

[5] = system: LXRb homodimer (NR concentration 270 nM)
Summary of the method: as §1

[6] = system: PPARa:RXRa (NR concentration 270 nM, RXRa partner concentration 90 nM)
Summary of the method: as §1

[7] = system: PPARg:RXRa (NR concentration 180 nM, RXRa partner concentration 90 nM)
Summary of the method: as §1

[8] = system: PPARg:RXRa 270nM:90nM, anti-RXR (NR concentration 270 nM, RXRa partner concentration 90 nM)
Summary of the method: as §1

[9] = system: PPARg:RXRa 30nM:10nM, anti-RXR (NR concentration 30 nM, RXRa partner concentration 10 nM)
Summary of the method: as §1

[10] = system: PPARg:RXRa 90nM:30nM, anti-RXR (NR concentration 90 nM, RXRa partner concentration 30 nM)
Summary of the method: as §1

[11] = system: PPARg:RXRa DBDmut IVT, anti-RXR (DBD mutation: RXRa K156A/R161A, NR concentration 270 nM, RXRa partner concentration 90 nM)
Summary of the method: as §1

[12] = system: PPARg:RXRa IVT, anti-PPARg (NR concentration 270 nM, RXRa partner concentration 90 nM)
Summary of the method: as §1

[13] = system: PPARg DBDmut:RXRa IVT, anti-PPARg (DBD mutation: PPARg1 K132A/R137A, NR concentration 270 nM, RXRa partner concentration 90 nM)
Summary of the method: as §1

[14] = system: PPARg DBDmut IVT, anti-PPARg (DBD mutation: PPARg1 K132A/R137A, NR concentration 270 nM)
Summary of the method: as §1

[15] = system: PPARg homodimer (NR concentration 180 nM)
Summary of the method: as §1

[16] = system: PXR:RXRa (NR concentration 270 nM, RXRa partner concentration 90 nM)
Summary of the method: as §1

[17] = system: PXR homodimer (NR concentration 270 nM)
Summary of the method: as §1

[18] = system: RARa:RXR (NR concentration 270 nM, RXRa partner concentration 90 nM)
Summary of the method: as §1

[19] = system: RARa homodimer (NR concentration 270 nM)
Summary of the method: as §1

[20] = system: RARb:RXRa (NR concentration 270 nM, RXRa partner concentration 90 nM)
Summary of the method: as §1

Row | Sequence | PBM binding z-score [1] | PBM binding z-score [2] | PBM binding z-score [3] | PBM binding z-score [4] | PBM binding z-score [5] | PBM binding z-score [6] | PBM binding z-score [7] | PBM binding z-score [8] | PBM binding z-score [9] | PBM binding z-score [10] | PBM binding z-score [11] | PBM binding z-score [12] | PBM binding z-score [13] | PBM binding z-score [14] | PBM binding z-score [15] | PBM binding z-score [16] | PBM binding z-score [17] | PBM binding z-score [18] | PBM binding z-score [19] | PBM binding z-score [20]
1 | GCAGACAGGTGAAATGCAGGTAACTCAGGGTGGC | -0.157 | 0.0887 | -0.625 | -0.157 | -0.898 | 1.23 | 0.71 | 0.196 | -0.445 | 0.00263 | 1.43 | 1.14 | -0.233 | -1.24 | -0.0768 | -0.249 | 0.00173 | 0.324 | -0.661 | 0.683
2 | ATCGAAAGGTCGACGAGGTGAGTATACACCGTTT | 4.62 | 3.32 | -0.0538 | 2.73 | 0.533 | 4.52 | 2.85 | 3.18 | 1.02 | 2.34 | 0.442 | 1.82 | 0.853 | 1.45 | 1.32 | 3.15 | 0.642 | 4.09 | 1.19 | 3.73
3 | TCTTGTAGATCAACAGGAGGTTAAGAATGATCGA | 0.541 | 0.729 | 0.072 | 0.703 | -0.4 | 1.41 | 0.296 | 1.52 | 2.59 | 2.06 | 1.72 | 0.852 | 0.795 | 0.577 | 0.581 | 0.825 | 0.00794 | 0.975 | 0.614 | 0.678
4 | CCAGACAGGTAAGAAGGTAACTCAGCCTCGATTA | 0.251 | 0.138 | -0.169 | 0.0955 | -0.296 | 0.0886 | 0.35 | -0.153 | -0.728 | -0.359 | 0.139 | -0.122 | -0.475 | -0.368 | 0.961 | 0.129 | 0.112 | 0.274 | 0.51 | 0.0631
5 | CGTACTGGGCCAAAGGTCATTGATTCCAATGCTC | 4.8 | 5.21 | 4.25 | 5.04 | 0.838 | 6.66 | 12.7 | 10.7 | 10.2 | 12.9 | 5.43 | 7 | 0.296 | -0.116 | 4.18 | 5.73 | 2.15 | 6.41 | 1.62 | 4.54
6 | TCGAGTAGGTTACCAATGGGGAATTCAGCTTTCT | 0.0745 | 0.417 | -0.56 | 0.355 | -0.737 | 0.977 | 0.304 | 1.2 | 0.963 | 1.18 | 3.57 | 2.58 | -0.097 | -0.739 | -0.227 | -0.148 | -1.08 | 0.0848 | -1.2 | 0.621
7 | CAAACTAGGTAAAGGTCAAAGTCGGTTTGTGCCA | 6.46 | 6.21 | 5.75 | 5.55 | 2.15 | 6.23 | 7.83 | 7.43 | 6.03 | 7.54 | 6.36 | 6.65 | 4.01 | 1.08 | 4.48 | 5.72 | 2.28 | 6.09 | 1.6 | 4.99
8 | AGAACGAAGGCACGCTGAGTTGATAGCAGAGTAG | -0.877 | -0.66 | -0.838 | -1.06 | -0.997 | -0.367 | 0.622 | -0.693 | -0.318 | -0.476 | -0.47 | -0.214 | -0.0465 | -0.623 | -1.17 | -0.449 | -0.696 | -0.468 | -0.886 | -0.566
9 | GCTAGTTGGTCAGTAAAAGGCCACACACCGGTCG | -0.0469 | -0.0882 | -0.17 | -0.23 | -0.629 | 0.0643 | 0.521 | 0.122 | -0.368 | 0.378 | -0.0753 | 0.216 | -0.775 | -1.15 | 0.58 | -0.0291 | -0.108 | 0.345 | -0.305 | 1.42
10 | TCTAGTTGGTCACGGAGGTCACTCACGACGGGTA | 2.52 | 2.98 | 1.91 | 2.84 | 0.542 | 3.15 | 2.52 | 3.55 | 3.29 | 3.24 | 2.58 | 3.97 | 0.646 | 0.986 | 2.5 | 3.9 | 1.36 | 3.6 | 1.05 | 3.47
11 | CGTCCAAGGTCATAGGTCAGTGAAGAGATGACGG | 7.34 | 5.78 | 1.65 | 4.74 | 1.02 | 6.22 | 7.76 | 7.27 | 5.12 | 7.07 | 3.46 | 4.78 | 0.896 | -0.0935 | 3.35 | 5.48 | 1.01 | 6.98 | 1.13 | 5.36
12 | CCTTACGGGTCACTGACCGGTTATAGCATTTGGA | 5.3 | 5.49 | 1.84 | 4.04 | 0.194 | 5 | 3.68 | 4.28 | 1.31 | 2.95 | 3.02 | 3.86 | 1.44 | -0.432 | 2.45 | 2.93 | 0.0567 | 3.72 | 1.71 | 3.96
13 | CAGCCTAGGTCAGGGCCAGTATCGGAGGAACGTT | 1.55 | 0.907 | -0.258 | 0.354 | -1.03 | 1.91 | 0.418 | 0.759 | -0.713 | 0.129 | 1.72 | 1.55 | -1.42 | -1.35 | 0.632 | 0.107 | -1.08 | 0.761 | -0.159 | 3.54
14 | CGTCCAAGGTCTAAGGTCAGTGAAGAGATGACGG | 2.27 | 1.6 | -0.0447 | 1.63 | -0.547 | 3 | 3.03 | 4 | 2.41 | 3.52 | 0.385 | 1.44 | -0.479 | -0.374 | 2.23 | 2.21 | 0.498 | 3.2 | 0.608 | 3.71
